# Active and inactive are the calls of the source. Rule for the calls: active = hit-call score of the fitted dose curve at least 0.9, where 1 is the maximum; inactive = score below 0.9.
# Experiment: ATG_GATA_CIS: Attagene CIS-FACTORIAL HepG2 Assay for human GATA Binding Protein (AID 2282944)
# Conditions: HepG2 GATA cis-element reporter, Attagene multiplex mRNA; actives raise or lower the signal
# Description: ATG_CIS is a cell-based, multiplexed-readout assay that uses HepG2, a human liver cell line, with measurements taken at 24 hours after chemical dosing in a 24-well plate.ATG_GATA_CIS is one of 52 assay component(s) measured or calculated from the ATG_CIS assay. It is designed to make measurements of mRNA induction, a form of inducible reporter, as detected with fluorescence intensity signals by Reverse transcription polymerase chain reaction (RT-PCR) and Capillary electrophoresis technology.Data from the assay component ATG_GATA_CIS was analyzed into 1 assay endpoint. This assay endpoint, ATG_GATA_CIS, was analyzed with bidirectional fitting relative to DMSO as the negative control and baseline of activity. Using a type of inducible reporter, measures of mRNA for gain or loss-of-signal activity can be used to understand the reporter gene at the transcription factor-level as they relate to the gene GATA1. Furthermore, this assay endpoint can be referred to as a primary readout, because this assay has produced multiple assay endpoints where this one serves a reporter gene function. To generalize the intended target to other relatable targets, this assay endpoint is annotated to the dna binding intended target family, where the subfamily is GATA proteins.
# Human liver HepG2 cells are transiently transfected with multiple reporter transcription units (MRTUs) in 6-well plates using FuGene 6 reagent (Roche; 3 ml FuGene/1 mg DNA). The MRTU constructs are regulated by a cis-regulating element (promoter). […] A major difference between the CIS and TRANS system is that in CIS activities of endogenous TFs are measured, whereas the TRANS assay evaluates changes in activities of exogenous, chimeric NR-Gal4 proteins. […] At the end of 24 hour incubation, total RNA was isolated using TriZol reagent (Invitrogen). The isolated RNA is then reverse-transcribed using oligo(dT) primer and Mo-MLV reverse transcriptase (Invitrogen) with DNAse I (Ambion) treatment for 30 min. The one-tenth of the produced cDNA was amplified by PCR using Taq DNA polymerase (Invitrogen) and two reporter sequence-specific primers. The PCR products were fluorescently labeled by primer extension with 6-arboxyfluorescein (6-FAM) 5'-labeled reporter sequence-specific primer (2 min at 95 C, 20 s at 68 C and 10 min at 72 C) and these products were digested with 5U of HpaI (New England Biolabs) for 2h at 37 C. The fragments were purified using Qiaquick PCR columns (Qiagen), analyzed on an ABI 3130xL genetic analyzer (Applied Biosystems) with peak positions identified by using a set of X-rhodamine (ROX)-labeled MapMarker1000 molecular weight standards (BioVentures). The raw capillary electrophoresis data was processed using Attagraph software (Attagene).
row,SMILES,outcome
1,O=C(O)C1C(C(=O)O)C2(Cl)C(Cl)=C(Cl)C1(Cl)C2(Cl)Cl (stereo not given),inactive
2,CC(O)C(F)(F)C(F)(F)F (stereo not given),inactive
3,C=CC(=O)OCC(F)(F)C(F)F,inactive
4,O=S1(=O)OCC2C(CO1)C1(Cl)C(Cl)=C(Cl)C2(Cl)C1(Cl)Cl (stereo not given),inactive
5,OCC1CO1 (stereo not given),inactive
6,CCOP(=S)(S)OCC,inactive
7,CCCCN(CCCC)N=O,inactive
8,C/C(=N\NC(=O)Nc1cc(F)cc(F)c1)c1ncccc1C(=O)O,inactive
9,N#Cc1cc([N+](=O)[O-])ccc1N,inactive
10,OCC(F)(F)OC(F)(F)C(F)(F)OC(F)(F)C(F)(F)OC(F)(F)CO,inactive
11,O=NN1CCCC1,inactive
12,CCCN(CCC)c1c([N+](=O)[O-])cc(C(C)C)cc1[N+](=O)[O-],inactive
13,CC(=O)c1ccc(-c2ccccc2)cc1,inactive
14,Cc1c([N+](=O)[O-])cc2c(c1[N+](=O)[O-])C(C)(C)CC2(C)C,inactive
15,ClC(Cl)=C(c1ccc(Cl)cc1)c1ccccc1Cl,inactive
16,CSC(C)(C)C=NO,inactive
17,CO/N=C(/C(=O)OC)c1ccccc1COc1ccccc1C,inactive
18,Cc1ccc2c(c1N)C(=O)c1ccccc1C2=O,inactive
19,O=P(OCC(Br)CBr)(OCC(Br)CBr)OCC(Br)CBr (stereo not given),inactive
20,O=C(O)C(Cl)Cl,inactive

row,SMILES,outcome
1,O=C(O)C(F)(F)OC(F)(F)C(F)(F)OC(F)(F)F,inactive
2,CCCCN(CCCC)SN(C)C(=O)Oc1cccc2c1OC(C)(C)C2,inactive
3,CC(C)Nc1ccc(Nc2ccccc2)cc1,inactive
4,c1ccc2c(c1)Nc1ccccc1S2,inactive
5,CCCCOCCOP(=O)(OCCOCCCC)OCCOCCCC,inactive
6,O=[N+]([O-])c1cc(Cl)ccc1Cl,inactive
7,CCOP(=O)(O)C(N)=O,inactive
8,C=C(C)C(=O)OCC1CO1 (stereo not given),inactive
9,Oc1ccccc1Br,inactive
10,ClC(Cl)(Cl)c1ccccc1,inactive
11,COCCOCCO,inactive
12,CC(=O)CCc1ccc2c(c1)OCO2,inactive
13,CCCCN(CC)C(=O)SCCC,inactive
14,CC(C)(C)c1ccc(O)cc1,inactive
15,FC(F)(F)c1ccc(Cl)cc1,inactive
16,CC(C)(C)OOC(C)(C)C,inactive
17,Cc1ccc(N)cc1N,inactive
18,Nc1ccc(Sc2ccc(N)cc2)cc1,inactive
19,O=C(CBr)OCc1ccccc1,inactive
20,CCOP(=S)(OCC)SCSc1ccc(Cl)cc1,inactive
